Most compounds without a hit are left out; they make up all but 18% or so of the library.
IL1B secr inh: inhibitors of inflammasome signaling (IL-1 beta secretion) | THP-1 LPS/ATP IL-1B secretion, AlphaLISA, 16 h; active compounds read low | activity change, % at 57.5 µM | 360,000 tested, 4.7% active | AID 743279; in the data active means activity change below about -50%; inconclusive means mostly about -30% to -49%; further: on the % scale 0 is the no-effect control and ±100 the full control effect
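THP-1 cells pretreated 1 hr with compounds (up to 57.5 uM final), then stimulated with LPS (250 ng/mL final) plus ATP (1.25 mM final); secreted IL-1B measured by AlphaLISA after 16 hr, decreased signal indicating inhibition.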
DT40 TDP1 CPT: DT40-hTDP1 cell growth loss with CPT; Potency, µM (top dose mostly 46.2 µM), inactives show at the highest dose activity change, negative = growth inhibition, actives largely listed as inhibitors; 420,000 tested, 12% active; chicken DT40 Tdp1-/-;hTDP1 cells + 20 nM CPT, ATP luminescence, 48 h; further: potency means the concentration at half of the fitted maximal effect; on the % scale 0 is the no-effect control and ±100 the full control effect; nearly all actives have a fitted effect of over 55% in size
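Chicken DT40 Tdp1-/- cells stably complemented with human TDP1 were seeded at 400 cells/well in medium containing 20 nM camptothecin, exposed to pin-transferred compounds, and grown at 37 °C for at least 48 hr. Viability was read as ATP luminescence.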
HepG2 viability: HepG2 cytotoxicity, counter-screen for TGF-b inhibitors | HepG2 CAGA-GFP viability, ATP luminescence, 18 h | Potency, µM (highest dose often 46.1 µM), for the others: top-dose activity change, negative = cytotoxicity, actives largely listed as cytotoxic | 410,000 tested, 0.76% active; further: potency means the concentration at half of the fitted maximal effect
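CellTiter-Glo luminescence gave cytotoxicity after 18 hours at 37 degrees C. The cells were HepG2 CAGA-GFP in 1% FBS DMEM, stimulated with 500 pg/mL TGF-beta after compound addition. %Activity was normalised to no-cell wells (complete cell-killing) and DMSO (no toxicity), and curves were fitted and classified.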
TDP1 inh: blocks human tyrosyl-DNA phosphodiesterase 1 | Q9NUW8 | Potency, µM (doses to about 130 µM), for inactives: top-dose activity change, negative = inhibition, usual class: inhibitors | recombinant TDP1, AlphaScreen DNA substrate cleavage | 350,000 tested, 0.28% active; further: potency means the concentration at half of the fitted maximal effect; on the % scale 0 is the no-effect control and ±100 the full control effect; nearly all actives have a fitted effect of over 40% in size
Target sequence (Q9NUW8 whole entry, looked up): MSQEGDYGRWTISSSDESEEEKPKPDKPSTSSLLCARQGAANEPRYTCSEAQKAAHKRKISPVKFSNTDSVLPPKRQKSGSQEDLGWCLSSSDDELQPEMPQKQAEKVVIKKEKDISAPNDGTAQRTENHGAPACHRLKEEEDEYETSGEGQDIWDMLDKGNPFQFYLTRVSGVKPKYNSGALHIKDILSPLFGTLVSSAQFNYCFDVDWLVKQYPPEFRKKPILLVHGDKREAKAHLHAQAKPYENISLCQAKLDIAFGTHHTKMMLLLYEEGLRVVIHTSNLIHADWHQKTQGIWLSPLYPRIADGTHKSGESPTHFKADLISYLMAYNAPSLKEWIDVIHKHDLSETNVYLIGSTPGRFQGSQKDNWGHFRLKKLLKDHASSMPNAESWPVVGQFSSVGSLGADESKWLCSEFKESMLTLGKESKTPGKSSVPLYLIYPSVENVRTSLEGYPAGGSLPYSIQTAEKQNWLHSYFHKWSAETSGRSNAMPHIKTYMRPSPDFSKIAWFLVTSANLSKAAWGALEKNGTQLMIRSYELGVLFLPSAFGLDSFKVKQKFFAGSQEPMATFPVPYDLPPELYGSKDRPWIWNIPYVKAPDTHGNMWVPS
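Recombinant E. coli-expressed Tdp1 (1 nM) preincubated with compound 15 min at RT, then 5'-biotin/3'-phosphotyrosine-FITC DNA substrate (15 nM) added for 5 min. AlphaScreen beads (10 ug/ml) added, 10 min RT; tyrosine-FITC cleavage read as signal loss.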
TDP1 cell noCPT: qHTS for Inhibitors of human tyrosyl-DNA phosphodiesterase 1 (TDP1): qHTS in cells in absence of CPT | DT40 Tdp1-/- hTDP1 cells, no CPT, ATP luminescence, 48 h | Potency, µM (highest dose often 46.2 µM), for inactives: top-dose activity change, negative = growth inhibition, hits mostly inhibitors | 420,000 tested, 15% active | AID 686978, 2013; further: potency means the concentration at half of the fitted maximal effect; on the % scale 0 is the no-effect control and ±100 the full control effect; nearly all actives have a fitted effect of over 55% in size
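Compound effects on proliferation are scored in DT40 Tdp1-/-;hTDP1 cells in the absence of CPT. ATP levels (CellTiter-Glo luminescence) are recorded after a ≥48 hr, 37 °C incubation.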
TGFb SMAD3 inh: TGF-b pathway inhibition | HepG2 CAGA-GFP TGF-b/SMAD3 reporter, GFP fluorescence, 18 h; TGF-beta stimulated, 500 pg/mL final | Potency, µM (doses to about 46.1 µM), inactives show at the highest dose activity, negative = inhibition, most hits filed as inhibitors | 410,000 tested, 1.2% active | AID 588855; further: potency means the concentration at half of the fitted maximal effect; on the % scale 0 is the no-effect control and ±100 the full control effect; nearly all actives have a fitted effect of over 65% in size
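TGF-beta reporter screen: HEPG2 CAGA-GFP, 1% FBS, 500 pg/mL TGF-beta final, 18 h; per-cell GFP summed per well; curves fitted and categorized by class.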
* marks the source's active call; other numbers are inactive results; ? = inconclusive; . = no result given; [ ] = dose if it differs, or a comment. Unless noted, the call rests on the fitted dose curve; in most records, active means well fitted curve in the direction sought with a large enough effect; inconclusive means small, poorly fitted or top-dose-only effect, or another doubt; inactive means no such curve, though single readings can be large; an effect the other way counts as inactive or inconclusive.

SMILES	IL1B secr inh	DT40 TDP1 CPT	HepG2 viability	TDP1 inh	TDP1 cell noCPT	TGFb SMAD3 inh
Cc1cc(C)c(NC(=O)CSC2=Nc3ccccc3C3=NC(CC(=O)NCc4cccs4)C(=O)N23)c(C)c1 (configuration not stated)	.	?	-2%	-4%[12.3 µM]	?	-29%
Cc1cc(Nc2cccc(Cl)c2)c2ccccc2n1	?	21µM*	-52%	.	23µM*	-19%
CCc1nnc(NC(=O)Cn2nc(-c3ccccc3OC)ccc2=O)s1	9	-6%	-8%	4%	-2%	?
CCOc1ccc(C2c3[nH]c4ccccc4c3CCN2C(=O)CCC2CCCC2)cc1 (configuration not stated)	.	21µM*	-22%	5%	18µM*	-11%
OCCNc1c2ccccc2nc2ccccc12	-8	13µM*	3%	5%	10µM*	?
COc1ccc(/C=N/NC(=O)c2cc(-c3ccccc3OC)nc3ccccc23)cc1COC(C)=O	-28	10µM*	-14%	9%	14µM*	-2%
COC(=O)/C=c1/s/c(=C(/C#N)C(=O)NCc2ccccc2)n(-c2ccccc2)c1=O	-24	-11%	-2%	5%	-3%	-1%
COc1ccc(NC(=O)c2cc(CC(C)C)nc3ccccc23)cc1	?	-17%	-9%	3%	?	-1%
COc1ccccc1OC(C)C(=O)N1CCN(Cc2ccc3c(c2)OCO3)CC1 (configuration not stated)	-16	5%	3%	10%	2%	9%
Cc1c(N=Nc2ccc(O)cc2)c(=O)n(-c2ccccc2)n1C	28	3%	3%	0%	3%	8%
CCn1c(=O)c(C(=O)Nc2ncccc2C)c(O)c2ccccc21	7	2.3µM*	-17%	4%	2.6µM*	18%
CC(Oc1ccc(F)cc1)C(=O)Nc1ccc(N2CCOCC2)cc1N1CCOCC1 (configuration not stated)	-7	-26%	-2%	.	?	-2%
O=C(COc1ccc(Cl)cc1)Nc1ccc(Cc2ccncc2)cc1	-71*	?	-41%	3%	?	?
COc1ccc(NC(=O)Cn2cc(C(=O)c3ccco3)c3ccccc32)cc1	8	?	-27%	5%	?	1%
Cc1cccc(C(=O)Nc2ccc(NC(=O)c3cccc(C)c3)cc2)c1	-4	-8%	-13%	.	-22%	-2%
Cc1cc(F)ccc1C(O)c1ncc(-c2ccc(Oc3ccccc3)cc2)[nH]1 (configuration not stated)	1	21µM*	-98%	.	?	?
O=C(CCn1ccc2cc(S(=O)(=O)N3CCCC3)ccc21)NCc1cccc(Br)c1	.	18µM*	-2%	3%	?	-5%
O=C(NN=Cc1ccc(Cl)cc1Cl)c1ccccc1	-29	-25%	-39%	.	?	-17%
O=C(C[n+]1cccc(NC(=O)c2ccccc2)c1)c1ccc(NC(=O)c2ccccc2)cc1	?	23µM*	10%	5%	?	9%
Cc1ccc(N(C)S(=O)(=O)c2cccc(C(=O)OCC(=O)c3c(N)n(C)c(=O)n(C)c3=O)c2)cc1	51	?	-13%	-1%	18µM*	?
CCCSc1ncnc2c1c(-c1ccccc1)cn2-c1ccccc1OC	.	?	-8%	-3%	21µM*	4%
O=C(Nc1ccccn1)c1csc2c1CCCC2	-2	3%	-15%	-4%	-1%	-19%
COc1ccc(CCNC(=O)CCn2c(=O)c3ccccc3n(Cc3cc(C)ccc3C)c2=O)cc1OC	.	-12%	3%	7%	-25%	25%
CC(=O)Nc1ccc(NC(=O)CSc2ccc(C)cc2)cc1	8	-2%	8%	1%	-16%	-11%
CC(C)(C)Cc1c(-c2ccc(C#N)cc2)nc2ccc(Cl)cn12	-18	?	-29%	.	16µM*	-3%

High-throughput results (PubChem BioAssay)
